Screens: PubChem, National Center for Advancing Translational Sciences (NCATS)
An excerpt weighted towards active compounds, which were near 2.4% of everything screened.
D2 PAM-1 – potentiates the human D2 dopamine receptor allosterically; AID 624464; DiscoveRx D2 beta-arrestin cells, luminescence, 90 min; 100% = 57 uM dopamine signal; potentiation, % (concentration not given with the values); hit rate 0.23% among 360,000; in the data active means potentiation above about 50%; inconclusive means mostly about 30% to 49%
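D2 cells co-treated with compound plus 50 nM dopamine (EC20) for 90 min at 37 deg C to detect potentiation. Beta-arrestin recruitment was read as enzyme-fragment luminescence after 1 h at ambient temperature. Full response was set by 57 uM dopamine.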
D2 ag-1 – agonists of human D2 dopamine receptor (beta-arrestin). hit rate 0.084% among 360,000. activation, % (test concentration not listed). P14416. DiscoveRx PathHunter D2 beta-arrestin, luminescence, 90 min; 100% = 57 uM dopamine signal. AID 624465; in the data active means activation above about 40%; inconclusive means between about 15% and that limit
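DiscoveRx PathHunter D2 beta-arrestin cells (2,100/well) attached overnight, then compound-stimulated 90 min at 37 C in HBSS/10 mM HEPES/0.1% Tween-20 buffer; beta-galactosidase complementation read by luminescence after 1 h at ambient temperature. Dopamine 57 uM final (EC100) as control.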
D2 antag – antagonizes the human D2 dopamine receptor | P14416 | HEK293 TREx D2 cells, calcium flux, dopamine EC80 | inhibition, % at 10 µM | hit rate 2% among 340,000 | AID 485344; in the data active means inhibition above about 30%; inactive means below that, where a call was filed; further: 0% is about no effect
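Compounds are added to dye-loaded, induced HEK293 T-REx cells coupled to calcium release via D2; after a 3 min kinetic read an EC80 dopamine stimulus is given and fluorescence is recorded for 3 more min.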
D2 PAM-2 – positive allosteric modulators of human D2 dopamine receptor; HEK293 T-REx D2, calcium flux, EC20 dopamine potentiation; potentiation, % at 10 µM; hit rate 0.34% among 340,000; AID 485347;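 active means potentiation over 3 SD above the plate norm, cut at about 30% in these data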; further: 0% is about no effect
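Cells plated with tetracycline inducer and held overnight at 30 C; calcium dye loaded 30–90 min at room temperature; baseline taken, compound added and read 180 s; EC20 dopamine then added and read 180 s.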
D2 ag-2 – agonists of human D2 dopamine receptor; P14416; activation, % at 2 µM; hit rate 0.53% among 340,000; HEK293 T-REx D2 cells, calcium flux agonist mode; AID 485358;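 active means activation over 3 SD above normal in the single-dose calcium agonist read, cut at about 30% in these data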; further: 0% is about no effect
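Calcium-flux readout, 1 cycle/sec over 180 s following compound pin transfer, in inducible HEK293 Trex D2 cells (force-coupled); dopamine controls included. Positive calcium responses during this window marked compounds as potential agonists.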
D3 arrestin ag – activates human D3 dopamine receptor beta-arrestin recruitment; hit rate 4% among 2,300; AID 720506; DiscoveRx D3 beta-arrestin cells, luminescence, 90 min; shares compounds with D2 ag-2; Potency, µM (doses to about 76.9 µM), inactives show at the highest dose activation, usual class: activators;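 further: potency means the concentration at half of the fitted maximal effect; 100% = dopamine control response; nearly all actives have a fitted effect of over 70% in size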
Target sequence (P35462 whole entry, looked up): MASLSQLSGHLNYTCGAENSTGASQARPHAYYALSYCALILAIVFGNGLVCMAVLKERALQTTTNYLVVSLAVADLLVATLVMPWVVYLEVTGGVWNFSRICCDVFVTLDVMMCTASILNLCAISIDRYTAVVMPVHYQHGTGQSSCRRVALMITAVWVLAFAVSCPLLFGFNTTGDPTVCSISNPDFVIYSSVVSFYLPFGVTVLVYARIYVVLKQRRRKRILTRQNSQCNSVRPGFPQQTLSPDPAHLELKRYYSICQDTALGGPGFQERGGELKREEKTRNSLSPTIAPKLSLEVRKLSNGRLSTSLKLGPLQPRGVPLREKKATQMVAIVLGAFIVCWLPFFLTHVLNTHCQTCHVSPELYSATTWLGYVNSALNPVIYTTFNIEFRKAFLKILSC
D2 ag-3 – counter-screen for D3 agonists: human D2 dopamine receptor agonism | shares compounds with D2 ag-2 | DiscoveRx PathHunter D2 beta-arrestin, luminescence, 90 min; response scale: percent relative to full dopamine signal | Potency, µM (highest dose often 76.9 µM), inactives show at the highest dose activation, hits mostly activators | hit rate 5.9% among 2,300 | AID 720507; further: potency means the concentration at half of the fitted maximal effect; % of control where 0% means no effect; nearly all actives have a fitted effect of over 70% in size
* hit, by the source's call; ? = inconclusive; nt = no result shown. Unless noted, the call rests on the fitted dose curve; in most records, active means well fitted activation curve with a large enough effect; inconclusive means small, poorly fitted or top-dose-only effect; inactive means flat fitted curve, though single readings scatter.

SMILES	D2 PAM-1	D2 ag-1	D2 antag	D2 PAM-2	D2 ag-2	D3 arrestin ag	D2 ag-3
CCn1c(=O)cc(OCC(=O)NCCCN2CCC(C)CC2)c2ccccc21	-27	-3	nt	-16	nt	nt	nt
CCc1noc(C)c1C(=O)NNC(=O)COc1ccccc1C	-1	-2	24	-6	1	-6%	-5%
Cn1nnnc1Sc1ncnc2scc(-c3ccc(F)cc3)c12	1	-2	nt	nt	nt	-2%	-4%
C=CCn1c(SCC(=O)c2ccc(O)c(O)c2)nnc1-c1cccc(OC)c1	-4	1	2	-45	41*	5%	9%
Cc1cccc(OCC(=O)Nc2ccc3c(c2)nc(CCN2CCN(c4ccccn4)CC2)n3C)c1	-20	10	31*	-5	0	28µM*	?
C/C(=N\NC(=O)c1ccncc1)c1cccc(NC(=O)c2ccc(C(C)(C)C)cc2)c1	15	7	25	11	0	nt	nt
Cc1ccc(NC(=O)CN2CCN(c3ccccn3)CC2)cc1S(=O)(=O)N(C)C	8	58*	77*	-24	69*	1.4µM*	14µM*
CCc1ccccc1NC(=O)Cn1c(=O)n(-c2ccc(C)c(C)c2)c(=O)c2oc3ccccc3c21	nt	nt	nt	1	1	nt	nt
CCCCN(C)CCN1C(=O)C2C(C(=O)Nc3cccc(OC)c3)C3C=CC2(O3)C1C(=O)NC1CCCCC1C (centres undefined)	-2	1	5	6	-2	nt	nt
Cc1c(Cl)cccc1-n1nnc(-c2nc(-c3ccc4c(c3)OCO4)no2)c1C	nt	nt	nt	-2	0	nt	nt
Clc1cccc(CN2CCC(Cc3ccccc3)CC2)c1	-16	-2	nt	nt	nt	nt	nt
COc1ccc2oc(=O)c(C(=O)N3c4ccccc4CC3C)cc2c1 (centres undefined)	6	11	nt	nt	nt	-3%	10%
O=C(CCN1CCN(c2ccccc2)CC1)Nc1cccc(Br)c1	-8	-1	75*	-22	60*	21%	12%
O=C(Cc1ccc(F)cc1)Nc1cccc(-c2nc3cccnc3s2)c1	nt	nt	nt	5	4	nt	nt
COc1cccc(OC)c1OCC(O)CN1CCN(c2ccc(F)cc2)CC1 (centres undefined)	-25	4	73*	-31	56*	-10%	5%
O=C(NCCN1CCN(c2ccccc2)CC1)c1cccc(Cl)c1	-6	-2	70*	-26	46*	?	12%
O=C(NNS(=O)(=O)c1ccccc1[N+](=O)[O-])c1cccc(Br)c1	11	3	nt	nt	nt	nt	nt
S=C(Nc1ccc(Oc2ccccc2)cc1)N1CCN(c2ccccn2)CC1	0	1	-31	7	13	18%	4%
CC(Sc1nnc(-c2cccnc2)n1N)C(=O)N1CCOCC1 (centres undefined)	-8	0	8	-9	0	nt	nt
CC(CNC(=O)C1CCN(Cc2cc3ccccc3n2Cc2ccccc2)CC1)c1ccccc1 (centres undefined)	nt	nt	nt	3	0	nt	nt
COc1cc(C(C)=O)ccc1OCC(O)CN1CCN(c2ccc(F)cc2)CC1 (centres undefined)	-5	-1	40*	-15	41*	8%	5%
COc1ccccc1C(=O)N1CCC(N2CCN(c3ccccc3)CC2)CC1	-6	?	69*	-23	78*	?	?
OC(COc1ccc2ccccc2c1)CN1CCN(c2ccc(F)cc2)CC1 (centres undefined)	4	1	20	-27	53*	?	30%
O=S(=O)(c1ccc(F)cc1)N1CCc2ccccc21	7	1	36*	3	8	4%	2%
CCOc1ccc(NC(=O)CCN2CCN(c3ccccc3F)CC2)cc1	14	?	77*	-20	79*	?	?
SMILES	D2 PAM-1	D2 ag-1	D2 antag	D2 PAM-2	D2 ag-2	D3 arrestin ag	D2 ag-3
O=C(Nc1cc(F)ccc1F)C1CCN(C(=O)c2cnn(-c3ccccc3)c2-n2cccc2)CC1	nt	nt	nt	2	nt	nt	nt
CCCCOc1cccc(C(=O)Nc2sc3c(c2C(=O)OCC)CCCC3)c1	nt	nt	nt	0	1	nt	nt
Cc1[nH]n(-c2ccccc2)c(=O)c1C1(C(F)(F)F)C(=O)N(c2ccc(F)cc2)C2=C1C(=O)CC(C)(C)C2 (centres undefined)	-15	1	11	-10	5	12%	-6%
CCC(=O)C1=C(c2ccc(Cl)cc2)N(C(=O)CC)n2c(C)nnc2S1	nt	nt	nt	nt	0	nt	nt
CN(C1CCCCC1)S(=O)(=O)c1ccc2c(c1)c(=O)c(C(=O)NCc1ccccc1Cl)cn2C	nt	nt	nt	-1	0	nt	nt
CC[C@H](C)[C@H](NC(N)=O)C(=O)NCCc1ccc(OC)cc1	-3	-3	11	-5	0	nt	nt
COc1ccc(C(=O)c2cn(Cc3ccc(F)cc3)c3c(F)cc(F)cc3c2=O)cc1	nt	nt	nt	8	-1	nt	nt
CCOc1ccc(S(=O)(=O)n2nc(C)c(S(=O)(=O)N3CCCCCC3)c2C)cc1	nt	nt	nt	-5	2	nt	nt
Cc1cc(C(=O)NNC(=O)CCN2CCN(c3ccccc3)CC2)c2ccccc2n1	-2	4	67*	-24	72*	16%	?
COc1cc(NC(=O)c2nn(C)c3c2CS(=O)(=O)c2ccccc2-3)cc(OC)c1	-4	3	-15	24	2	nt	nt
Cc1ccc(NC(=O)c2nc(S(=O)(=O)Cc3ccccc3C)ncc2Cl)cc1C	-12	-6	34*	-2	0	-19%	-10%
COc1ccc(C=NNc2nc3ccccc3s2)cc1	-11	1	nt	nt	nt	nt	nt
O=C1C2CCCN2C(=O)N1CCCCN1CCN(c2cccc(Cl)c2)CC1 (centres undefined)	-37	2	80*	-19	66*	17%	13%
CCN(CC)C(=O)N1c2ccccc2C=Cc2ccccc21	0	-3	-4	-2	0	nt	nt
O=C(O)Cn1cc(/C=N/NC(=O)c2cc3cc(Br)ccc3o2)c2ccccc21	-4	2	-22	-21	0	nt	nt
Clc1cccc(OCCN2CCN(CCOc3cccc(Cl)c3)CC2)c1	-15	?	93*	-24	74*	?	25%
Cc1ccc(CNC(=O)c2cnc(N3CCCCC3)c3ccccc23)cc1	nt	nt	nt	0	-1	nt	nt
O=C(c1cc2ccccc2o1)N1CC=C(c2ccccc2)CC1	-12	-20	46*	-16	58*	12%	7%
CCC(C)NC(=O)CSc1nc2n[nH]c(C)c2c(=N)n1-c1cc(Cl)ccc1C (centres undefined)	nt	nt	nt	15	0	nt	nt
CCCCCn1c(CCCNC(=O)c2ccc(Cl)cc2)nc2ccccc21	nt	nt	nt	-19	2	nt	nt
